Assay outcomes as filed in PubChem BioAssay.
This is a sample that favours compounds with a hit; in the whole collection about 2.6% have one here.
IEC-6 tox: kills IEC-6 intestinal cells in KLF5 counter-screen; inhibition, % at 5 µM; 290,000 tested, 0.78% active; IEC-6 cytotoxicity, luminescence viability; in the data active means inhibition above about 22%
DNA FID counter: fluorescent intercalator displacement, NS3 helicase counter-screen. DNA fluorescent intercalator displacement, fluorescence. inhibition, % at 7.9 µM. 290,000 tested, 0.17% active. AID 1845; in the data active means inhibition above about 37%;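 further: higher means more ethidium bromide displaced from hairpin DNA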
Ba/F3 V617F tox: loss of viability in JAK2V617F-driven Ba/F3 cells; 220,000 tested, 1.1% active; inhibition, % at 5.6 µM; Ba/F3 EpoR-JAK2V617F viability, ATP luminescence;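 active means inhibition above the campaign mean plus 3 SD over all tested compounds, cut at about 24% in these data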;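 further: cytokine-independent growth of Ba/F3 cells driven by EpoR plus mutant JAK2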
KLF5 inhibitor: kruppel-like factor 5 inhibition. DLD-1 KLF5 promoter-luciferase reporter, luminescence. inhibition, % at 5 µM. 290,000 tested, 0.23% active;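 active means inhibition above a per-plate limit of that plate's mean compound inhibition plus 3 SD, cut at about 60% in these data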;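 further: higher means less KLF5 promoter-driven luciferase light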
GPR7 antag: antagonists of human GPR7 (neuropeptides B/W receptor 1); P48145; GPR7-expressing cells, fluorescence antagonist assay; inhibition, % at 4.4 µM; 290,000 tested, 1.1% active; in the data active means inhibition above about 16%, passing the limit was not always enough;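 further: cells stimulated with the agonist NPW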
Target sequence (P48145 whole entry, looked up): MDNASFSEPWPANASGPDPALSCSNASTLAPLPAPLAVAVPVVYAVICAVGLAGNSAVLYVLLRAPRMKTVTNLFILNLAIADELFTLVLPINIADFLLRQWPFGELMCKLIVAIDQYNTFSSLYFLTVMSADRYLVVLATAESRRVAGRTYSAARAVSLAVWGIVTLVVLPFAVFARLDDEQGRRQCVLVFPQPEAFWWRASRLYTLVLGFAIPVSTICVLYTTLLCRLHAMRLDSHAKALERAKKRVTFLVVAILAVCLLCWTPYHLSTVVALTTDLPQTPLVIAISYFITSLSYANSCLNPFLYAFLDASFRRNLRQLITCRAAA
BaF3 tox: parental Ba/F3 viability inhibition as JAK2V617F counter-screen | CellTiter-Glo ATP luminescence | inhibition, % at 5.6 µM | 220,000 tested, 1.1% active;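 active means inhibition above a per-campaign cutoff, the mean inhibition of all tested compounds plus 3 SD, cut at about 27% in these data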
Of the large screens only hits and unclear results are named; the others gave an inactive call.

Cc1cccc2sc(N(CCCN(C)C)C(=O)c3nc4ccccc4s3)nc12	none
CCOC(=O)NC(NC(=S)Nc1ccc(OCC)cc1)C(Cl)(Cl)Cl (configuration not stated)	none
COc1cccc(NC(=O)N2CCCC2C(=O)NCc2ccccc2)c1 (configuration not stated)	none
CC(C(=O)c1ccc(-c2ccccc2)cc1)[n+]1ccccc1 (configuration not stated)	Ba/F3 V617F tox 47.0, BaF3 tox 63.6
Cc1ccc(-n2c(-c3ccc(Cl)cc3)c[n+]3c2CCC3)cc1	Ba/F3 V617F tox 69, BaF3 tox 65
O=C(COc1ccccc1[N+](=O)[O-])N/N=C/C=C/c1ccco1	BaF3 tox 95.0
C[C@]12CCC3c4ccc(OCC(=O)O)cc4CCC3C1CCC2=O (some centres not stated)	GPR7 antag 21.6
Cc1cc(N2CCCC2=O)cc(C)c1S(=O)(=O)NCCOc1ccc(C(C)(C)C)cc1	BaF3 tox 36
O=C(NCc1ccccn1)c1cc(-c2ccc(-c3ccccc3)cc2)nc2ccccc12	Ba/F3 V617F tox 34, BaF3 tox 36
CC(C)Oc1ccc(CCN=C(N)N=C(N)N)cc1Cl	BaF3 tox 36
CC1CCN(C2CC(=O)N(c3ccccc3)C2=O)CC1 (configuration not stated)	none
CCOC(=O)CNC(=O)CSc1ncnc2c1cnn2-c1ccc(C)cc1	none
COCCN(Cc1nc(C2(c3ccc(C)cc3)CCCC2)no1)C(C)C	none
O=C(NCc1ccccn1)c1cc(-c2ccccc2)nc2ccccc12	none
Cc1cc2ncn(CC(O)COc3cccc(C(=O)O)c3)c2cc1C (configuration not stated)	none
COc1ccc(NS(=O)(=O)c2ccc(NC(=O)c3ccc(CN4CCOCC4)cc3)cc2)cc1	GPR7 antag 24
CC(C)c1cc(C(=O)N/N=C/c2ccoc2)cs1	none (no result: Ba/F3 V617F tox, BaF3 tox)
COC(=O)c1ccc(NC(=O)Cn2c(-c3nonc3N)nc3ccccc32)cc1	none
N=c1n(Cc2ccc(Cl)cc2)c2ccccc2n1CC(O)COc1ccccc1 (configuration not stated)	DNA FID counter 43, GPR7 antag 47, BaF3 tox 36
N=c1c2c(n(Cc3ccc(Br)cc3)c3c1CCC3)CCCC2	Ba/F3 V617F tox 100, BaF3 tox 75
COc1ccc(-c2onc3ccc(Br)cc23)cc1	none
O=C1CCC/C(=N\NC(=O)c2ccc(COc3ccccc3-c3ccccc3)cc2)C1	none
O=C(CN1C(=O)NC2(CCCCCC2)C1=O)Nc1ccc2c(c1)CCC2	GPR7 antag 70
CC1CCC2(CC1)NC(=O)N(CC(=O)Nc1ccc3c(c1)CCC3)C2=O (configuration not stated)	none
O=C(c1ccco1)N1N=C(c2ccccc2)CC1c1ccc2nccnc2c1 (configuration not stated)	none
Cc1ccc(-n2nc3cc(C)c(NC(=S)NC(=O)/C=C/c4ccco4)cc3n2)cc1	Ba/F3 V617F tox 68, BaF3 tox 63
N=c1c2c(n(Cc3ccc(Cl)c(Cl)c3)c3c1CCC3)CCCC2	Ba/F3 V617F tox 88, BaF3 tox 76
COc1cc(/C=C2/NC(=O)N(c3cccc(Cl)c3)C2=O)ccc1O	Ba/F3 V617F tox 100, BaF3 tox 76
CCN1/C(=C/C=C/C=C/c2sc3ccccc3[n+]2CC)Sc2ccccc21	Ba/F3 V617F tox 50.9, BaF3 tox 48.2
CCC(CC)NC(=O)c1cc([N+](=O)[O-])ccc1N1CCOCC1	none
COCCn1cnnc1SCC(=O)Nc1cccc(S(=O)(=O)N2CCCCCC2)c1	GPR7 antag 20.0
CCOC(=O)c1ccc(Nc2ncnc3c2cnn3C)cc1	none
CC(=O)/C=C1\N(C)c2ccc(C)cc2C1(C)C	Ba/F3 V617F tox 42, BaF3 tox 39
CN1CCN(CCCC(=O)c2ccc(F)cc2)CC1	BaF3 tox 92.2
CS(=O)(=O)N1CCN(c2ccc(NC(=O)c3cc4ccccc4o3)cc2)CC1	none (no result: Ba/F3 V617F tox, BaF3 tox)
CN1CCN(CCCNC(=O)c2cc3c(-c4ccc(Cl)cc4)nn(C)c3s2)CC1	none
CCOC(=O)COc1ccc(S(=O)(=O)NCc2ccncc2)cc1	GPR7 antag 18
Cc1nn(-c2ccccc2)c(Cl)c1CN(C(=O)CCl)c1cccc2ccccc12	GPR7 antag 32
Cc1cc(/C=C2\SC(=Nc3ccccc3)NC2=O)c(C)n1-c1ccc(S(N)(=O)=O)cc1	Ba/F3 V617F tox 28, BaF3 tox 63
Cn1c(=O)n(C)c2cc(NS(=O)(=O)c3ccc4c(c3)CCCC4)ccc21	Ba/F3 V617F tox 24.8, BaF3 tox 27.6
COc1ccc(-c2cc3ccccc3n2CC(O)CNC(CO)(CO)CO)cc1 (configuration not stated)	GPR7 antag 15
O=C(CCN1C(=O)COc2ccccc21)N1CCN(c2ccccn2)CC1	BaF3 tox 88
COc1ccc(N2CCc3c(C)nc4c(OC)cccc4c32)cc1	IEC-6 tox 69.7, Ba/F3 V617F tox 87.4, BaF3 tox 77.7
N=c1n(CCO)c2ccccc2n1Cc1ccc(Cl)cc1	none
CCN(CC)S(=O)(=O)c1cc(NC(=O)Cn2ncc(Cl)c(Cl)c2=O)ccc1C	none
CC1=C(C(=O)Nc2cccc(F)c2)C(c2ccsc2)C2=C(CC(C)(C)CC2=O)N1 (configuration not stated)	IEC-6 tox 66.7, Ba/F3 V617F tox 81.2, BaF3 tox 49.2
Nc1ccc2nc3c(c(Cl)c2c1)CCCC3	BaF3 tox 63
CC(C)c1ccc(CNCc2ccccc2)cc1	none
O=C1CC(c2ccc(F)cc2)Sc2ccccc2N1 (configuration not stated)	none
Cn1c2ccccc2c(=O)c2cc(C#Cc3ccc(N)cc3)ccc21	none (no result: Ba/F3 V617F tox, BaF3 tox)
Cc1csc(SCC(=O)NC(C)c2ccccc2)n1 (configuration not stated)	none
CCN1/C(=C/C=C/C=C/C=C/c2sc3ccccc3[n+]2CC)Sc2ccccc21	none (no result: Ba/F3 V617F tox, BaF3 tox)
CN1CCc2c(sc3c2C(=O)NC(c2ccco2)N3)C1 (configuration not stated)	BaF3 tox 30.5
O=C(NCC(c1cccs1)N1CCOCC1)c1cc(-c2ccc(F)cc2)nc2ccccc12 (configuration not stated)	GPR7 antag 20
O=C(/C=C/c1ccccc1)Nc1cc(NC(=O)/C=C/c2ccccc2)cc(C(=O)O)c1	none (no result: Ba/F3 V617F tox, BaF3 tox)
Cc1nc2sc(C(c3ccco3)N3CCC(C)CC3)c(O)n2n1 (configuration not stated)	none
CC(C)CNC(=O)CN1C(=O)NC2(CCc3ccccc32)C1=O (configuration not stated)	none (no result: Ba/F3 V617F tox, BaF3 tox)
CC1=NN(c2ccccc2)C(=O)/C1=C\c1cc(C)n(-c2ccccc2)c1C	IEC-6 tox 25.0
COc1ccccc1N1CCN(Cc2cc(=O)c(OCC#N)co2)CC1	none (no result: Ba/F3 V617F tox, BaF3 tox)
CN1C2=NCCN2C(=O)c2cc(Cl)ccc21	none
CCOC(=O)N1CCN(C(=O)c2cn(CC)c3cc(N4CCN(C)CC4)c(F)cc3c2=O)CC1	BaF3 tox 79
CCn1c(C)nc2cc(C(=O)NNC(=S)Nc3ccc(C)cc3)ccc21	none
O=C(O)c1cccc(-c2ccc(/C=N/NC(=O)c3cccnc3)o2)c1	BaF3 tox 28.4
O=C(Cn1nnc(-c2ccccc2Cl)n1)N1CCN(S(=O)(=O)c2ccc(Cl)cc2)CC1	GPR7 antag 16
